Of roughly 7,900 targets only a part is listed; those with a hit were picked by preference. About 0.6% of all pairs of compound and target were hits. Unmarked numbers belong to inactive results.
Assays:
Assay in all cases: log2 fold change, soluble protein after heating vs DMSO (PISA); higher = thermal stabilisation; K562 cells, 10 uM, 30 min; active = over 0.2 and 3.5 SD of the protein, either way, in both replicates (recomputed)
[1] = compound: C1=CC=C(C=C1)[C@H](COC2=CC3=C(C=C2)NC(=O)N3)NC(=O)C4=CC=CN(C4=O)CC5=CC(=C(C=C5)F)F
In short: (§1)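 Quantification of soluble protein used TMTpro 16plex LC-MS/MS, with channel sums equalised. Samples were the supernatant after 21,000xg for 90 min of pooled aliquots from K562 cells (2×10^6 cells/mL) treated with 10 μM compound for 30 min, heated for 3 min over 48°C-58°C, and extracted in PBS with 0.5% NP-40 at 4°C. Values, from duplicates, describe thermal stability against control samples on a log2 fold-change scale.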

[2] = compound: CC1=C(SC2=C1C(=N[C@H](C3=NN=C(N32)C)CC(=O)N)C4=CC=C(C=C4)Cl)C
In short: as §1

[3] = compound: CC1=C2C(=CC=C1)N=C(N(C2=O)C3=CC=CC=C3C)CN4C=NC5=C(N=CN=C54)N
In short: as §1

[4] = compound: Cc1sc2c(c1C)C(c1ccc(Cl)cc1)=N[C@@H](CC(=O)OC(C)(C)C)c1nnc(C)n1-2
In short: as §1

[5] = compound: c1ccc([C@@H]2C[C@H]2NC2CCNCC2)cc1
In short: as §1

ATP12A isoform 2 (UniProt P54707)
log2 fold change [1]: -0.027 | log2 fold change [2]: 0.062 | log2 fold change [3]: 0.052 | log2 fold change [4]: -0.044 | log2 fold change [5]: -0.043

BCL9L (UniProt Q86UU0)
log2 fold change [1]: 0.001 | log2 fold change [2]: -0.028 | log2 fold change [3]: 0.019 | log2 fold change [4]: 0.051 | log2 fold change [5]: 0.05

ALDH9A1 (UniProt P49189)
log2 fold change [1]: 0.059 | log2 fold change [2]: -0.193 | log2 fold change [3]: 0.03 | log2 fold change [4]: 0.098 | log2 fold change [5]: 0.156

ATAD1 (UniProt Q8NBU5)
log2 fold change [1]: 0.016 | log2 fold change [2]: 0.055 | log2 fold change [3]: 0.063 | log2 fold change [4]: -0.027 | log2 fold change [5]: -0.02

ABCA3 (UniProt Q99758)
log2 fold change [1]: 0.239 | log2 fold change [2]: 0.002 | log2 fold change [3]: -0.05 | log2 fold change [4]: 0.02 | log2 fold change [5]: -0.035

ADD3 (UniProt Q9UEY8)
log2 fold change [1]: 0.019 | log2 fold change [2]: 0.034 | log2 fold change [3]: 0.023 | log2 fold change [4]: -0.002 | log2 fold change [5]: 0.029

ATP1A4 (UniProt Q13733)
Sequence of UniProt Q13733 (Q13733 whole entry, looked up): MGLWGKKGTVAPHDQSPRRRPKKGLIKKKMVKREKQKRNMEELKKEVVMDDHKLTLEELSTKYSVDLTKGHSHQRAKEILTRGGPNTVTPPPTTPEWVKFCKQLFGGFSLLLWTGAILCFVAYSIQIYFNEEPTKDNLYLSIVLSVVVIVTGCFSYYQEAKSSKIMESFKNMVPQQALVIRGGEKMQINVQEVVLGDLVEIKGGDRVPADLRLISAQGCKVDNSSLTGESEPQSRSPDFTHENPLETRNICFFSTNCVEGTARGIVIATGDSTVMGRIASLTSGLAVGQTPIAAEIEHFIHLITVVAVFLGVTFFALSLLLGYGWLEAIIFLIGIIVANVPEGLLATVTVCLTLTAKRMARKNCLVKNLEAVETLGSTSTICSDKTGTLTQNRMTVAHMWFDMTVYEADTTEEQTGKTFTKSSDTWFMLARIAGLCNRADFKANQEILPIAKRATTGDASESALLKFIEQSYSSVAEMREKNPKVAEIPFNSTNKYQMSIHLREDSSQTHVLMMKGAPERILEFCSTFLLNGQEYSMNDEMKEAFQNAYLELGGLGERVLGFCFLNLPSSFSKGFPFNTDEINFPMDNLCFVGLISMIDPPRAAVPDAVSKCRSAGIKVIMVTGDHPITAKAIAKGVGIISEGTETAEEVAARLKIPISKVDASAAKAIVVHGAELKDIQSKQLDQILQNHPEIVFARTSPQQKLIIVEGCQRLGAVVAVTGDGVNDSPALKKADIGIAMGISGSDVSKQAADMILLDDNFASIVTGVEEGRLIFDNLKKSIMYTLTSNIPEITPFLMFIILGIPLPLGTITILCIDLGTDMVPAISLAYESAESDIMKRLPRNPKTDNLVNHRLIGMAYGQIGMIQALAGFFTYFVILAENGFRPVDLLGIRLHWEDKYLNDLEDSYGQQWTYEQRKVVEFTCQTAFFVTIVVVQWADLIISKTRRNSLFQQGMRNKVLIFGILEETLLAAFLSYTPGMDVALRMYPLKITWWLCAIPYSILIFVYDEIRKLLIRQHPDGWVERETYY
log2 fold change [1]: -0.084 | log2 fold change [2]: -0.142 | log2 fold change [3]: 0.035 | log2 fold change [4]: 0.036 | log2 fold change [5]: 0.056

ANXA5 (UniProt P08758)
log2 fold change [1]: -0.036 | log2 fold change [2]: 0.04 | log2 fold change [3]: 0.024 | log2 fold change [4]: 0.021 | log2 fold change [5]: -0.022

ADD2 isoform 9 (UniProt P35612)
log2 fold change [1]: 0.02

ACIN1 (UniProt Q9UKV3)
log2 fold change [1]: 0.003 | log2 fold change [2]: 0.095 | log2 fold change [3]: 0.038 | log2 fold change [4]: 0.023 | log2 fold change [5]: -0.018

AGPAT3 isoform 3 (UniProt Q9NRZ7)
log2 fold change [1]: -0.012 | log2 fold change [2]: 0.064 | log2 fold change [3]: 0.021 | log2 fold change [4]: -0.048 | log2 fold change [5]: -0.024

ATXN7L3 isoform 2 (UniProt Q14CW9)
log2 fold change [1]: -0.156

ATP6V0A1 (UniProt Q93050)
log2 fold change [1]: 0.281

ALDH9A1 isoform 3 (UniProt P49189)
log2 fold change [1]: -0.007 | log2 fold change [2]: 0.029 | log2 fold change [3]: 0.019 | log2 fold change [4]: -0.019 | log2 fold change [5]: 0.028

APPL1 (UniProt Q9UKG1)
Sequence of UniProt Q9UKG1 (Q9UKG1 whole entry, looked up): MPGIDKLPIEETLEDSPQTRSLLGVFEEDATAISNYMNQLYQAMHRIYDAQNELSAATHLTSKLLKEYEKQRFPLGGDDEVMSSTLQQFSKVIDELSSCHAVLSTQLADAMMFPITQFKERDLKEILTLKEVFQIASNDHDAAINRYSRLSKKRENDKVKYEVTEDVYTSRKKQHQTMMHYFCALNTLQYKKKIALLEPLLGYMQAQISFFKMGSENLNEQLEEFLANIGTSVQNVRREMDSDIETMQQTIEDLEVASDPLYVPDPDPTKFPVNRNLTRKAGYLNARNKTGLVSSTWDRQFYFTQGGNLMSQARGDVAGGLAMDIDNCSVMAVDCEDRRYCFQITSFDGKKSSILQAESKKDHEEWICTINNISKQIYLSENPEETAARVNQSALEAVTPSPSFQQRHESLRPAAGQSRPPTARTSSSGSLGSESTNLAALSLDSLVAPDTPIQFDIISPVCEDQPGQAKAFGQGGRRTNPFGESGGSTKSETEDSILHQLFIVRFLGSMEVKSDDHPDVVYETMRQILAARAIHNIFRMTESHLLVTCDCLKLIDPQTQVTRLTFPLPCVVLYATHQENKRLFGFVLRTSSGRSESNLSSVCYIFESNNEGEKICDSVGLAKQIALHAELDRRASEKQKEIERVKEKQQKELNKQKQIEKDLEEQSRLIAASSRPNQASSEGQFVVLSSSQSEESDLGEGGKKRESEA
log2 fold change [1]: -0.027 | log2 fold change [2]: 0.122 | log2 fold change [3]: 0.086 | log2 fold change [4]: -0.025 | log2 fold change [5]: -0.049

AARS2 (UniProt Q5JTZ9)
log2 fold change [1]: -0.047 | log2 fold change [2]: 0.081 | log2 fold change [3]: 0.044 | log2 fold change [4]: 0.005 | log2 fold change [5]: -0.016

ABHD16A (UniProt O95870)
log2 fold change [1]: -0.005 | log2 fold change [2]: 0.011 | log2 fold change [3]: 0.026 | log2 fold change [4]: 0.066 | log2 fold change [5]: -0.088

AHSA1 (UniProt O95433)
log2 fold change [1]: -0.035 | log2 fold change [2]: 0.063 | log2 fold change [3]: 0.015 | log2 fold change [4]: -0.024 | log2 fold change [5]: -0.003

ARL1 (UniProt P40616)
Sequence of UniProt P40616 (P40616 whole entry, looked up): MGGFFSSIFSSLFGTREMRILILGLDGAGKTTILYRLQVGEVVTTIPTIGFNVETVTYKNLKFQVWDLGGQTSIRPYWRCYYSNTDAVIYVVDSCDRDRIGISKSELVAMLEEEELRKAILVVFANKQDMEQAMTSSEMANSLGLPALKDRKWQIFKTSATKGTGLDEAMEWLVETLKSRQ
log2 fold change [1]: -0.084 | log2 fold change [2]: 0.057 | log2 fold change [3]: 0.079 | log2 fold change [4]: -0.1 | log2 fold change [5]: -0.048

ANKZF1 (UniProt Q9H8Y5)
log2 fold change [1]: -0.113 | log2 fold change [2]: -0.037 | log2 fold change [3]: -0.01 | log2 fold change [4]: 0.15 | log2 fold change [5]: -0.008

ACTR1B (UniProt P42025)
log2 fold change [1]: -0.049 | log2 fold change [2]: 0.105 | log2 fold change [3]: 0.034 | log2 fold change [4]: 0.028 | log2 fold change [5]: -0.029

ARPP19 (UniProt P56211)
Sequence of UniProt P56211 (P56211 whole entry, looked up): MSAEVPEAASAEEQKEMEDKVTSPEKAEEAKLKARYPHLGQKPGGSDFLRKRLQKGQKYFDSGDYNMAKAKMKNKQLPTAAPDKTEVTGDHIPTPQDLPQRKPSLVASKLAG
log2 fold change [1]: 0.003 | log2 fold change [2]: 0.021 | log2 fold change [3]: -0.076 | log2 fold change [4]: 0.031 | log2 fold change [5]: -0.007

APOH (UniProt P02749)
log2 fold change [1]: -0.265 | log2 fold change [2]: -0.106 | log2 fold change [3]: 0.073 | log2 fold change [4]: -0.051 | log2 fold change [5]: 0.199

ASNS (UniProt P08243)
log2 fold change [1]: 0.025 | log2 fold change [2]: 0.044 | log2 fold change [3]: 0.027 | log2 fold change [4]: -0.008 | log2 fold change [5]: -0.019

AASDH (UniProt Q4L235)
log2 fold change [1]: 0.047 | log2 fold change [2]: 0.054 | log2 fold change [3]: -0.25 | log2 fold change [4]: -0.05 | log2 fold change [5]: 0.037

ATRN (UniProt O75882)
log2 fold change [1]: -0.011 | log2 fold change [2]: -0.031 | log2 fold change [3]: 0.027 | log2 fold change [4]: -0.055 | log2 fold change [5]: 0.006

AGRN (UniProt O00468)
Sequence of UniProt O00468 (O00468 whole entry, looked up): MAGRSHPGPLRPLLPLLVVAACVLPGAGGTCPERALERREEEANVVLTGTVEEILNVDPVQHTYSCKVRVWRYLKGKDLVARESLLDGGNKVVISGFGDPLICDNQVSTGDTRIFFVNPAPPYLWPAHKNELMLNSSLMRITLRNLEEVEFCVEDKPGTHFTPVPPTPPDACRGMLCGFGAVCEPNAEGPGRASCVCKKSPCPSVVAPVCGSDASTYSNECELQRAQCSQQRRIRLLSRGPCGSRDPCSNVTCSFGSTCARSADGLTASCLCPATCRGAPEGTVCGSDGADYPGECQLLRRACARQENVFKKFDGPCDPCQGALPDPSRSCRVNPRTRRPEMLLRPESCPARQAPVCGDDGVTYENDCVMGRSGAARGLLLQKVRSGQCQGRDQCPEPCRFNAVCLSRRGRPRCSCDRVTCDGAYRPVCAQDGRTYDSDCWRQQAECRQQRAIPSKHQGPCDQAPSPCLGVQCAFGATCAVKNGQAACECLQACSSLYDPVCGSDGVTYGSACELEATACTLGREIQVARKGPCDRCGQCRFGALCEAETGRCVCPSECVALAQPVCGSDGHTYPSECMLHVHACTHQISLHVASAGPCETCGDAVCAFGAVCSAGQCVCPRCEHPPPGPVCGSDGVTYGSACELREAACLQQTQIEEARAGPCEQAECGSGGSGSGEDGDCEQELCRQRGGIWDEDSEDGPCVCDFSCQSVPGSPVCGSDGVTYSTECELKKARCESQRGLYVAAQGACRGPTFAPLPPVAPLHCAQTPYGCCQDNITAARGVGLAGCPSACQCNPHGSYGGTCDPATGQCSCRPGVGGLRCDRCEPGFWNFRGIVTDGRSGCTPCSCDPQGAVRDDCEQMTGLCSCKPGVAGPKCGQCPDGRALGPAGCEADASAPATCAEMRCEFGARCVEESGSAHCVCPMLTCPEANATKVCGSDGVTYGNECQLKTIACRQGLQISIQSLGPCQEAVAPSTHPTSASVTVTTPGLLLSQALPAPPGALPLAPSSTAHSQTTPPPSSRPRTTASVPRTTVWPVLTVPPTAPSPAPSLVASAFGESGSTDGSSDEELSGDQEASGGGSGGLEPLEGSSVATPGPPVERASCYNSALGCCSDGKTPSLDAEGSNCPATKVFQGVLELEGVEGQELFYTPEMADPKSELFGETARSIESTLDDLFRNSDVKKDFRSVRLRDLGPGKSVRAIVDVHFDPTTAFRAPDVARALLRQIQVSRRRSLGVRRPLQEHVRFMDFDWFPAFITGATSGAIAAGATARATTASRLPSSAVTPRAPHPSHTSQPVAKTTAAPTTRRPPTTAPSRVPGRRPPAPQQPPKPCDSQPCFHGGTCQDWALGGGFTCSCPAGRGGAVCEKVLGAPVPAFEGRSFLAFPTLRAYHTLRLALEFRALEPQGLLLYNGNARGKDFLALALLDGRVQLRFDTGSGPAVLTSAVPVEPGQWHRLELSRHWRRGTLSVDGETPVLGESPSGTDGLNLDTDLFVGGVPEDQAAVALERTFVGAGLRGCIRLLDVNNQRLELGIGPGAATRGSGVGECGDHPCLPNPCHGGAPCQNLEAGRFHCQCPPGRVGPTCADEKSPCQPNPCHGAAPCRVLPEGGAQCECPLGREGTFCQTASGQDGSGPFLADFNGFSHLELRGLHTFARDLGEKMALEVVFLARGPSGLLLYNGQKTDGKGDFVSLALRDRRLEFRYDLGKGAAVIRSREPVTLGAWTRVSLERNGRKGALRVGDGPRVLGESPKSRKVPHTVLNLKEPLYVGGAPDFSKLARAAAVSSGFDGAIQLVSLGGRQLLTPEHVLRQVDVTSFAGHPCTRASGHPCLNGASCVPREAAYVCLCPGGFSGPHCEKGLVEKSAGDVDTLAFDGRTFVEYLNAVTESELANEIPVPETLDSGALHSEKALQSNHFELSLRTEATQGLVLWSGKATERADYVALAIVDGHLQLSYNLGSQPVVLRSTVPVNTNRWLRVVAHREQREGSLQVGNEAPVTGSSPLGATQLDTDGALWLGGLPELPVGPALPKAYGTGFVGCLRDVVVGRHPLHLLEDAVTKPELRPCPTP
log2 fold change [1]: 0.06 | log2 fold change [2]: 0.154 | log2 fold change [3]: 0.043 | log2 fold change [4]: -0.038 | log2 fold change [5]: 0.028

ADAM15 (UniProt Q13444)
log2 fold change [1]: -0.041 | log2 fold change [2]: 0.059 | log2 fold change [3]: 0.096 | log2 fold change [4]: 0.08 | log2 fold change [5]: 0

ARRDC1 (UniProt Q8N5I2)
log2 fold change [1]: 0.005 | log2 fold change [2]: -0.462 (active) | log2 fold change [3]: -0.062 | log2 fold change [4]: -0.1 | log2 fold change [5]: -0.037

BECN1 (UniProt Q14457)
Sequence of UniProt Q14457 (Q14457 whole entry, looked up): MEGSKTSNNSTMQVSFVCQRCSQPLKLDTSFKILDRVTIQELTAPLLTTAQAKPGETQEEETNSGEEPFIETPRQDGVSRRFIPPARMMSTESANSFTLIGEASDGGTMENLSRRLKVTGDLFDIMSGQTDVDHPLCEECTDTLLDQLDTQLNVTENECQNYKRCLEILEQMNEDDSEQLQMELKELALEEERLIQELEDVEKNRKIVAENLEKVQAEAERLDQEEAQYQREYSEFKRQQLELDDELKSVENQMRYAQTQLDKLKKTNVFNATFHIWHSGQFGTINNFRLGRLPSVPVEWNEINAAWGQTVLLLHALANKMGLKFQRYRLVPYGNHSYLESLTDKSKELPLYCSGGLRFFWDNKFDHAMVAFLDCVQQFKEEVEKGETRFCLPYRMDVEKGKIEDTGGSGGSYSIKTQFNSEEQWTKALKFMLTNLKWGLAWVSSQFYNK
log2 fold change [1]: -0.071 | log2 fold change [2]: 0.061 | log2 fold change [3]: -0.017 | log2 fold change [4]: 0.021 | log2 fold change [5]: 0.05

ARFIP1 isoform 2 (UniProt P53367)
log2 fold change [1]: 0.009

ARHGAP4 isoform 2 (UniProt P98171)
log2 fold change [1]: 0.211 | log2 fold change [2]: -0.101 | log2 fold change [3]: -0.069 | log2 fold change [4]: -0.122 | log2 fold change [5]: 0.008

ALKBH4 (UniProt Q9NXW9)
log2 fold change [1]: 0.023 | log2 fold change [2]: -0.063 | log2 fold change [3]: -0.078 | log2 fold change [4]: 0.079 | log2 fold change [5]: -0.033

BCCIP (UniProt Q9P287)
log2 fold change [1]: -0.044 | log2 fold change [2]: -0.018 | log2 fold change [3]: 0 | log2 fold change [4]: -0.037 | log2 fold change [5]: -0.062

ARL4A (UniProt P40617)
log2 fold change [1]: -0.027

ABCB6 (UniProt Q9NP58)
log2 fold change [1]: 0.001 | log2 fold change [2]: 0.003 | log2 fold change [3]: 0.05 | log2 fold change [4]: -0.049 | log2 fold change [5]: 0.012

ALG5 (UniProt Q9Y673)
log2 fold change [1]: -0.037 | log2 fold change [2]: 0.1 | log2 fold change [3]: 0.082 | log2 fold change [4]: -0.06 | log2 fold change [5]: -0.056

ARHGAP1 (UniProt Q07960)
log2 fold change [1]: -0.02 | log2 fold change [2]: 0.023 | log2 fold change [3]: 0.047 | log2 fold change [4]: -0.005 | log2 fold change [5]: 0.002

AAMP (UniProt Q13685)
log2 fold change [1]: -0.015 | log2 fold change [2]: -0.013 | log2 fold change [3]: 0.014 | log2 fold change [4]: -0.032 | log2 fold change [5]: 0.021

ADD2 (UniProt P35612)
log2 fold change [1]: 0.005 | log2 fold change [2]: 0.044 | log2 fold change [3]: 0.014 | log2 fold change [4]: -0.024 | log2 fold change [5]: 0.016

ARAF (UniProt P10398)
log2 fold change [1]: -0.05 | log2 fold change [2]: -0.003 | log2 fold change [3]: 0.178 | log2 fold change [4]: 0.022 | log2 fold change [5]: 0.027

AKT2 (UniProt P31751)
log2 fold change [1]: -0.124 | log2 fold change [2]: 0.055 | log2 fold change [3]: 0.061 | log2 fold change [4]: 0.009 | log2 fold change [5]: -0.028

AGPAT1 (UniProt Q99943)
log2 fold change [1]: -0.006 | log2 fold change [2]: 0.075 | log2 fold change [3]: 0.103 | log2 fold change [4]: -0.032 | log2 fold change [5]: 0.023

ATG4B isoform 2 (UniProt Q9Y4P1)
log2 fold change [1]: -0.079 | log2 fold change [2]: 0.056 | log2 fold change [3]: 0.166 | log2 fold change [4]: 0.188 | log2 fold change [5]: 0.07

ACBD6 (UniProt Q9BR61)
log2 fold change [1]: -0.033 | log2 fold change [2]: 0.087 | log2 fold change [3]: 0.1 | log2 fold change [4]: -0.072 | log2 fold change [5]: 0.073

AKR1C3 (UniProt P42330)
log2 fold change [1]: 0.155 | log2 fold change [2]: 0.049 | log2 fold change [3]: 0.132 | log2 fold change [4]: -0.038 | log2 fold change [5]: -0.156

ALG11 (UniProt Q2TAA5)
log2 fold change [1]: 0.001 | log2 fold change [2]: 0.085 | log2 fold change [3]: 0.144 | log2 fold change [4]: -0.051 | log2 fold change [5]: -0.021

ABHD17A isoform 2 (UniProt Q96GS6)
log2 fold change [1]: 0.029 | log2 fold change [2]: 0.079 | log2 fold change [3]: 0.122 | log2 fold change [4]: -0.148 | log2 fold change [5]: -0.012

ATP23 (UniProt Q9Y6H3)
log2 fold change [1]: -0.023 | log2 fold change [2]: -0.031 | log2 fold change [3]: -0.009 | log2 fold change [4]: -0.052 | log2 fold change [5]: -0.053

ALDH1B1 (UniProt P30837)
log2 fold change [1]: 0.037 | log2 fold change [2]: 0.064 | log2 fold change [3]: 0.013 | log2 fold change [4]: -0.047 | log2 fold change [5]: 0.009

BTBD6 (UniProt Q96KE9)
log2 fold change [1]: 0.12 | log2 fold change [2]: 0.073 | log2 fold change [3]: 0.04 | log2 fold change [4]: -0.117 | log2 fold change [5]: -0.099

BZW1 isoform 3 (UniProt Q7L1Q6)
Sequence of UniProt Q7L1Q6 (Q7L1Q6 whole entry, looked up): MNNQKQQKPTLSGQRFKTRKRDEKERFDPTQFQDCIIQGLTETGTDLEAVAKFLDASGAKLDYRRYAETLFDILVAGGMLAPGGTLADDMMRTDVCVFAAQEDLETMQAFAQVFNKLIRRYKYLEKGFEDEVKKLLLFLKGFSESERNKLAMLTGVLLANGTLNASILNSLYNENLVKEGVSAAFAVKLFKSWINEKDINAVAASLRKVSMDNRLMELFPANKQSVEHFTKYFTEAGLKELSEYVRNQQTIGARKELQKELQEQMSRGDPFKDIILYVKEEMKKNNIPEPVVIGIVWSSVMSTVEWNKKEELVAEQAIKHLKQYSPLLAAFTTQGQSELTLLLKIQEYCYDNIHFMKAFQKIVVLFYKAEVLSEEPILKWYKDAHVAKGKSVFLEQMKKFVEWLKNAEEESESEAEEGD
log2 fold change [1]: -0.227 | log2 fold change [2]: 0.002 | log2 fold change [3]: 0.044 | log2 fold change [4]: -0.044 | log2 fold change [5]: -0.017

ACSF3 (UniProt Q4G176)
log2 fold change [1]: 0.037 | log2 fold change [2]: 0.086 | log2 fold change [3]: 0.12 | log2 fold change [4]: -0.067 | log2 fold change [5]: 0.063

AFDN isoform 5 (UniProt P55196)
log2 fold change [1]: -0.04 | log2 fold change [2]: 0.055 | log2 fold change [3]: 0.069 | log2 fold change [4]: -0.018 | log2 fold change [5]: -0.023

BRD2 isoform 2 (UniProt P25440)
log2 fold change [1]: -0.257 | log2 fold change [2]: 2.34 (active) | log2 fold change [3]: 0.092 | log2 fold change [4]: 2.33 (active) | log2 fold change [5]: 0.029

ATF1 (UniProt P18846)
log2 fold change [1]: -0.054 | log2 fold change [2]: 0.11 | log2 fold change [3]: -0.001 | log2 fold change [4]: -0.014 | log2 fold change [5]: -0.391 (active)

— the supplement of paper PMC10849652
